Experimental data: PubChem BioAssay (EPA / NIEHS)
Inconclusive results are not listed. Some structures have more than one record in an assay (separate samples or runs), and their calls can disagree. Active and inactive are the calls of the source. How the source made its calls: active means hit-call score of the fitted dose curve at least 0.9, where 1 is the maximum; inconclusive means response in the unintended direction; inactive means score below 0.9.

Assays:
[1] = ACEA_AR_agonist_AUC_viability: ACEA Biosciences xCELLigence Real-Time Cell Analysis on Androgen Receptor Agonism for Viability (AID 2283775);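 on AC50: viability read 80 hours after compound addition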
In short: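 22Rv1 cells; impedance growth kinetics; 8-pt 1:4 dilutions from 100 uM top final, ≤0.5% DMSO; n = 2; 80 h read; AUC viability, loss-of-signal vs DMSO.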

[2] = ACEA_AR_antagonist_AUC_viability: ACEA Biosciences xCELLigence Real-Time Cell Analysis on Androgen Receptor Antagonism for Viability (AID 2283776);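 further: area under impedance growth curve at 80 h after dosing as viability; hits lower the growth signal relative to DMSO meaning cytotoxicity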
In short: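 22Rv1 human prostate cancer cells were seeded on electrode plates, monitored overnight, then exposed to eight 1:4 dilutions from 100 uM final. Impedance-based growth kinetics at 80 h gave an AUC viability endpoint normalized to DMSO.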

[3] = target: zebrafish Estrogen Receptor (ESR1), esr1 (gene 259252) (UniProt P57717); test: ATG_zfER1_XSP1: Attagene TRANS-FACTORIAL Multi-Species (XSP1) HepG2 Assay for zebrafish Estrogen Receptor (ESR1) (AID 2283772)
Chain of zebrafish Estrogen Receptor (ESR1), esr1 (gene 259252) (P57717 whole entry, looked up, the tested form may be a part): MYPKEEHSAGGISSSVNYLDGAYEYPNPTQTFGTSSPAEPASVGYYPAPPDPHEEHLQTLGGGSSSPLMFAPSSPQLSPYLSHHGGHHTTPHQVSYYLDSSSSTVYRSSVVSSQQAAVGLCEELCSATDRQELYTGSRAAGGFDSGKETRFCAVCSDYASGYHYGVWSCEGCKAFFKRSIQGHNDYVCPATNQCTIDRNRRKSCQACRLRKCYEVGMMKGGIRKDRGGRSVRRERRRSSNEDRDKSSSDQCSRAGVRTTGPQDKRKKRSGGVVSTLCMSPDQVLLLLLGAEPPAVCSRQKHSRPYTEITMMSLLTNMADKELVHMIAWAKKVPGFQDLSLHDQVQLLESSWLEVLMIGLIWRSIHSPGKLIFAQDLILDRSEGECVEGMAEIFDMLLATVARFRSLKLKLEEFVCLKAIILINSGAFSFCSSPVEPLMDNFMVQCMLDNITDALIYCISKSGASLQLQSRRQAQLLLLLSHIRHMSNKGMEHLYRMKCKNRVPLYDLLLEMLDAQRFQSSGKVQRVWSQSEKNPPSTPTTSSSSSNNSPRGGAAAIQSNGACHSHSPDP
In short: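 HepG2 cells transiently transfected with a GAL4-UAS reporter and chimeric zebrafish ER-Gal4, dosed 24 h with 3 nM 6-alpha-fluorotestosterone present. Reporter mRNA measured by RT-PCR and capillary electrophoresis; gain of signal versus DMSO.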

[4] = system: frog Estrogen Receptor (ESR2), gene 100174814; test: ATG_frER2_XSP1: Attagene TRANS-FACTORIAL Multi-Species (XSP1) HepG2 Assay for frog Estrogen Receptor (ESR2) (AID 2283774)
Protocol: ATG_XSP1_multi-species_TRANS is a cell-based, multiplexed assay created by modifying the existing Attagene TRANS-FACTORIAL system to include a panel of nuclear receptors from some or all the following species: human (Homo sapiens), mouse (Mus musculus), frog (Xenopus laevis), zebrafish (Danio rerio), chicken (Gallus gallus), and turtle (Chrysemys picta). The ECOTOX-FACTORIAL format uses HepG2, a human liver cell line, with measurements taken at 24 hours after chemical dosing in a 24-well plate. Xsp1 included 3 nM 6-alpha-fluorotestosterone to partially stimulate the androgen receptor.ATG_frER2_XSP1 is one of 29 assay components measured or calculated from the ATG_XSP1_multi-species_TRANS assay. It is designed to make measurements of mRNA induction, a form of inducible reporter, as detected with fluorescence intensity signals by Reverse transcription polymerase chain reaction (RT-PCR) and Capillary electrophoresis technology.The assay endpoint ATG_frER2_XSP1 was analyzed in the positive analysis fitting direction relative to DMSO as the negative control and baseline of activity. […] Furthermore, this assay endpoint can be referred to as a primary readout, because this assay has produced multiple assay endpoints where this one serves a reporter gene function. […]

[5] = system: frog Estrogen Receptor (ESR1), gene 398734; test: ATG_frER1_XSP1: Attagene TRANS-FACTORIAL Multi-Species (XSP1) HepG2 Assay for frog Estrogen Receptor (ESR1) (AID 2283777)
In short: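 HepG2 cells transiently transfected with GAL4-UAS reporter units and frog ER–Gal4 chimera were dosed for 24 h with 3 nM 6-alpha-fluorotestosterone present. Reporter mRNA was measured by RT-PCR and capillary electrophoresis; gain of signal fitted versus DMSO.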

[6] = target: chicken Estrogen Receptor (ESR1), ESR1 (gene 396099) (UniProt P06212); test: ATG_chERa_XSP1: Attagene TRANS-FACTORIAL Multi-Species (XSP1) HepG2 Assay for chicken Estrogen Receptor (ESR1) (AID 2283779)
Chain of chicken Estrogen Receptor (ESR1), ESR1 (gene 396099) (P06212 whole entry, looked up, the tested form may be a part): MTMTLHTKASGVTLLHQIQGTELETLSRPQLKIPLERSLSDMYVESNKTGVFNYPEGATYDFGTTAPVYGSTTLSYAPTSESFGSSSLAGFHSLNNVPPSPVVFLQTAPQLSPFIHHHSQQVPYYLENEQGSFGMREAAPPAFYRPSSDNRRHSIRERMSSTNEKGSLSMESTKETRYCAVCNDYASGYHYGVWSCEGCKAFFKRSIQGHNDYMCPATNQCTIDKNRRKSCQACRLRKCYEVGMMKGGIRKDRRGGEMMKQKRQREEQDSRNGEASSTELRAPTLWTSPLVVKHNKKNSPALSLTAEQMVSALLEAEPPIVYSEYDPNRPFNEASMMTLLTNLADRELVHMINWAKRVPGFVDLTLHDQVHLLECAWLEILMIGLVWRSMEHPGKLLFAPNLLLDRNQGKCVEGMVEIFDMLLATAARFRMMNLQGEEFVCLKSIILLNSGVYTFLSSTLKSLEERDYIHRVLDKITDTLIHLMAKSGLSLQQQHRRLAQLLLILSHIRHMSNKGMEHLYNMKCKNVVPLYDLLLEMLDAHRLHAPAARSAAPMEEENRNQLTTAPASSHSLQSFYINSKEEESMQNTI
In short: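 Trans-activation of an exogenous chicken ERα–Gal4 chimera read as reporter transcript (RT-PCR, fluorescent labeling, capillary electrophoresis) after 24 h compound exposure of transfected HepG2; medium held 3 nM 6-alpha-fluorotestosterone. Positive-direction fit against DMSO.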

[7] = system: turtle Estrogen Receptor (ESR1), gene 101933533; test: ATG_trERa_XSP1: Attagene TRANS-FACTORIAL Multi-Species (XSP1) HepG2 Assay for turtle Estrogen Receptor (ESR1) (AID 2283781)
In short: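 Transactivation measured 24 h post-dose as reporter mRNA (RT-PCR, fluorescent capillary electrophoresis) from an NR-Gal4 turtle ER construct in HepG2. Medium included 3 nM 6-alpha-fluorotestosterone; increase over DMSO fitted.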

[8] = system: zebrafish Estrogen Receptor (ESR2B), gene 317733; test: ATG_zfER2b_XSP1: Attagene TRANS-FACTORIAL Multi-Species (XSP1) HepG2 Assay for zebrafish Estrogen Receptor (ESR2B) (AID 2283773)
In short: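 Medium contained 3 nM 6-alpha-fluorotestosterone. Reporter mRNA induction by exogenous zebrafish ER2b-Gal4 chimera was read 24 h post-dose in transiently transfected HepG2 cells, using RT-PCR, fluorescent labelling, HpaI digestion and capillary electrophoresis.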

[9] = ACEA_ER_AUC_viability: ACEA Biosciences xCELLigence Real-Time Cell Analysis on Estrogen Receptor Agonism for Viability (AID 2283782);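 further: hit means loss of impedance signal meaning reduced cell growth or viability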
In short: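 Viability endpoint: reduced impedance area under the curve relative to DMSO, recorded by real-time electrode sensing over ~80 h of continuous exposure. Duplicate plates of T47D in hormone-depleted medium; eight concentrations, 1:4 dilutions, 100 uM maximum.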

For Cc1cccc(O)c1, the outcome [1] was “inactive” and the outcome [2] was “inactive”.

For CC(C)N(c1ccccc1)C(C)C, the outcome [1] was “inactive” and the outcome [2] was “inactive”.

With NC(=O)c1cccnc1 the outcome [1] was “inactive”.

For [Na+], the outcome [1] was “inactive” and the outcome [2] was “inactive”.

For C#C[C@]1(O)CC[C@H]2[C@@H]3CCc4cc(O)ccc4[C@H]3CC[C@@]21C, the AC50 [3] was 0.281 nM (active), the AC50 [4] was 0.273 nM (active) and the outcome [1] was “inactive”. The AC50 [2] was 30500 nM (active), the outcome [2] was “inactive” and the AC50 [5] was 0.0393 nM (active). For the same molecule, the AC50 [6] was 0.0617 nM (active) and the AC50 [7] was 0.0403 nM (active).

In the case of CCCC(O)C(CC)CO (configuration not stated), the outcome [1] is reported as “inactive”.

For CC1=CCC(C(C)(C)O)CC1 (configuration not stated), the outcome [1] was “inactive” and the outcome [2] was “inactive”.

With NCCN1CCNCC1 the outcome [1] was “inactive”.

For CC(=O)CC(=O)N(C)C, the outcome [1] was “inactive” and the outcome [2] was “inactive”.

With C[C@]12CC[C@@H]3c4ccc(O)cc4CC[C@H]3[C@@H]1CC[C@@H]2O the AC50 [1] was 50 nM (active), the outcome [1] was “inactive” and the AC50 [2] was 85900 nM (active). For the same molecule, the outcome [2] was “inactive”.

With COc1cc(OC)c2ccc(=O)oc2c1 the AC50 [1] was 940 nM (active) and the AC50 [2] was 250 nM (active).

For CCCCCCCCCO, the outcome [1] was “inactive”.

For CCCCCCCCCCOC(=O)c1ccccc1C(=O)OCCCCCCCC, the outcome [1] was “inactive” and the outcome [2] was “inactive”.

In the case of CC(C)(C)c1ccc(S)cc1, the outcome [1] is reported as “inactive”.

For CC1=CCC(C(C)C)=CC1, the outcome [1] was “inactive”.

With CC(C)(C)c1cccc(O)c1 the outcome [1] was “inactive” and the outcome [2] was “inactive”.

With CC(=O)c1ccc2ccccc2c1 the outcome [1] was “inactive” and the outcome [2] was “inactive”.

In the case of CCNC(=S)NCC, the outcome [1] is reported as “inactive” and the outcome [2] is reported as “inactive”.

For O=C(O)c1ccccc1O, the outcome [1] was “inactive”.

With O=C1OC2(c3ccc(O)cc3Oc3cc(O)ccc32)c2ccccc21 the outcome [1] was “inactive” and the outcome [2] was “inactive”.

For O=C(O)C1=NN(c2ccc(S(=O)(=O)O)cc2)C(=O)C1, the AC50 [1] was 8670 nM (active).

For CCCCOCCOCCOCCO, the outcome [1] was “inactive” and the outcome [2] was “inactive”.

In the case of O=c1cc(-c2ccc(O)cc2)oc2cc(O)cc(O)c12, the AC50 [1] is reported as 12700 nM (active) and the AC50 [2] is reported as 6430 nM (active).

With C=CC(C)CCCC(C)(C)O (configuration not stated) the outcome [1] was “inactive”.

For CCC(C)COC(=O)CC(C)C (configuration not stated), the outcome [1] was “inactive”.

With O=Cc1ccccc1O the outcome [1] was “inactive” and the outcome [2] was “inactive”.

For OC[C@H]1O[C@@H](O[C@H]2[C@H](O)[C@@H](O)[C@H](O)O[C@@H]2CO)[C@H](O)[C@@H](O)[C@H]1O, the AC50 [1] was 603 nM (active).

In the case of CNC(=C[N+](=O)[O-])NCCSCc1ccc(CN(C)C)o1, the outcome [1] is reported as “inactive” and the outcome [2] is reported as “inactive”.

In the case of CC(=O)OC(C)(C)C, the outcome [1] is reported as “inactive”.

In the case of COC(=O)c1cccc(C(=O)OC)c1, the outcome [1] is reported as “inactive” and the outcome [2] is reported as “inactive”.

For CC/C(=C(\c1ccccc1)c1ccc(OCCN(C)C)cc1)c1ccccc1, the outcome [3] was “inactive”, the outcome [8] was “inactive” and the AC50 [1] was 10400 nM (active). For the same molecule, the AC50 [2] was 11000 nM (active), the outcome [2] was “inactive” and the AC50 [9] was 17.7 µM (active) [middle of 5 runs].
